Experimental data as given in PubChem BioAssay (NCI).
The panel holds about 83,000 compounds, 20% with a hit somewhere; the sample as a whole holds those more often.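 Single-concentration screen, 48 h exposure, 96-well plates. Endpoint: percent growth. Below 10 = active.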 Activity calls are given as the source filed them.

Key:
Assay in all cases: NCI-60 one-dose screen, 48 h (100 = growth as untreated, 0 = no growth, -100 = all killed)
Settings in all cases: 10 µM unless noted
[1] = system: NCI-H23 lung
[2] = system: NCI-H226 lung
[3] = system: NCI-H322M lung
[4] = system: HOP-62 NSCLC
[5] = system: NCI-H460 lung
[6] = system: NCI-H522 lung
[7] = system: A549/ATCC NSCLC
[8] = system: 786-0 renal
[9] = system: COLO 205 colon
[10] = system: DU-145 prostate
[11] = system: K-562 leukemia
[12] = system: MALME-3M melanoma
[13] = system: MDA-MB-231 breast
[14] = system: RXF 393 renal
[15] = system: SF-268 CNS
[16] = system: SF-295 CNS
[17] = system: SF-539 CNS
[18] = system: UACC-257 melanoma
[19] = system: M14 melanoma

Measured: growth

O=C(/C=C/c1ccco1)c1ccccc1O
inactive: [1] 93.5% | [2] 99.6% | [3] 105% | [4] 109% | [5] 108% | [6] 88.3% | [7] 101% | [8] 96.8% | [9] 119% | [10] 108% | [11] 117% | [12] 121% | [13] 111% | [14] 92.4% | [15] 99.4% | [16] 110% | [17] 98.2% | [18] 112% | [19] 105%

CCCCCCCCCCCCCC1=NC(C)(C)CN1C(C)C
inactive: [3] 55.3%
active: [1] -4.87% | [2] 2.64% | [4] -79.7% | [5] -52.2% | [6] -61.7% | [7] -50.2% | [8] -86.2% | [9] -62.9% | [10] 9.58% | [11] -49.5% | [12] -48.9% | [13] -56.7% | [14] -65.9% | [15] -53.5% | [16] -52.8% | [17] -79.2% | [18] -57.5% | [19] -74.8%

COc1cc(OC)c2sc(-c3ccc(-n4cncc4-c4ccc(OC)c(N)c4)cc3)nc2c1
inactive: [1] 87.4% | [2] 94% | [3] 105% | [4] 117% | [5] 78% | [6] 79.9% | [7] 62.7% | [8] 79.2% | [9] 111% | [10] 93.5% | [11] 54.7% | [12] 82.4% | [13] 75.5% | [14] 75.4% | [15] 87.3% | [16] 69.4% | [17] 84.1% | [18] 94.3% | [19] 79.9%

CCCCCCCCCCCCCCCC1=NCCN1
inactive: [1] 72.5% | [2] 80.6% | [3] 76.6% | [4] 55.3% | [5] 32.5% | [6] 74% | [8] 78.8% | [10] 72.6% | [12] 103% | [13] 30.6% | [14] 60.6% | [15] 71.3% | [16] 90.9% | [17] 72.5% | [18] 99.9% | [19] 72.3%
active: [7] -15.4% | [9] -70.8% | [11] 3.78%

COc1ccc(-c2cnc(-c3ccncc3-c3cccc(OC)c3)o2)cc1
active: [5] 7.36% | [6] -59.9% | [9] -44.1% | [10] 0.973% | [11] 7.13% | [13] -9.9% | [16] -8.54% | [17] -0.0741%
inactive: [1] 19.4% | [2] 15.3% | [3] 56.3% | [4] 26.3% | [7] 30.7% | [8] 24.8% | [12] 92% | [14] 43.1% | [15] 18.2% | [18] 83.6% | [19] 23.9%

O=C(/C=C/c1ccc(F)cc1)N1CCN(C(=O)/C=C/c2ccc(C(F)(F)F)cc2)CC1
inactive: [1] 106% | [2] 108% | [3] 106% | [4] 109% | [5] 116% | [6] 92% | [7] 96.9% | [8] 107% | [9] 126% | [10] 109% | [11] 104% | [12] 98.6% | [13] 96.8% | [14] 120% | [15] 114% | [16] 119% | [17] 123% | [18] 97.3% | [19] 97.4%

COc1ccc2nc(-c3ccc(-c4noc(-c5ccc(Cl)cc5)n4)cc3)[nH]c2c1
inactive: [1] 63.7% | [2] 93.4% | [3] 67.5% | [4] 97.4% | [5] 79.1% | [6] 88.6% | [7] 72.8% | [8] 98.5% | [9] 67.8% | [10] 48% | [11] 45.1% | [12] 37.1% | [13] 75.6% | [14] 103% | [15] 63.4% | [16] 87.5% | [17] 77.2% | [18] 74.5% | [19] 42.9%

Cc1cc(O)ccc1Sc1ccccc1[N+](=O)[O-]
inactive: [1] 86.2% | [2] 97.2% | [3] 110% | [4] 92.2% | [5] 96.4% | [6] 75.9% | [7] 84.9% | [8] 107% | [9] 108% | [10] 96% | [11] 101% | [12] 79.6% | [13] 106% | [14] 106% | [15] 98.4% | [16] 90.1% | [17] 102% | [18] 88.1% | [19] 88.9%
